What all share (test): DAPPL (digital affinity profiling via proximity ligation, sequencing); 10 mM Tris-HCl pH 7.5, 50 mM NaCl, 1 mM DTT, 4% glycerol, room temperature, 30 min; GST-TFs on glutathione beads, 16-mer random dsDNA library, 0.1% formaldehyde crosslink after washing; high values mean tight binding
The target of one experiment is T1, FEV (Homo sapiens, UniProt Q99581 1-238).
T1 sequence: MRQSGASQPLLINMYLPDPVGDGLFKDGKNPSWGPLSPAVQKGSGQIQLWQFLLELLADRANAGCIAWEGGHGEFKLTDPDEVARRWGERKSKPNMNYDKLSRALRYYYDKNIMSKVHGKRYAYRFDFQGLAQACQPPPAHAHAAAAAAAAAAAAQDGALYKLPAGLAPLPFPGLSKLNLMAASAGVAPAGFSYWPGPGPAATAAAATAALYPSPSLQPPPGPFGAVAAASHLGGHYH
Particulars: protein: recombinant; tags: N-terminal GST; dsDNA, one strand shown. In a few lines:
(§1)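 Binding signal is defined as a hexamer's read frequency for one factor over its frequency for the tag-only sample. To obtain reads, GST-fused human transcription factors were expressed in yeast, captured on glutathione beads, barcoded with DNA and pooled with that sample. Pools met 200 nmole of a 16-mer random double-stranded DNA library in Tris/NaCl/DTT/glycerol buffer for 30 min at room temperature before washing, 0.1% formaldehyde crosslinking, proximity ligation (BsaI/T4 ligase, 1 h, 37 °C), PCR and Illumina NextSeq500 sequencing.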

A further experiment addresses ETV5 (Homo sapiens, UniProt P41161 1-510). To be noted: protein: recombinant; tags: N-terminal GST; dsDNA, one strand shown. In a few lines: as §1
Another experiment concerns the target HSF1 (Homo sapiens, UniProt Q00613 1-529). Particulars: protein: recombinant; tags: N-terminal GST; chain copies: 3; dsDNA, one strand shown. In a few lines:
as §1

Another experiment has as its target T2, SPIC (Homo sapiens, UniProt Q8N5J4 1-248).
T2 sequence: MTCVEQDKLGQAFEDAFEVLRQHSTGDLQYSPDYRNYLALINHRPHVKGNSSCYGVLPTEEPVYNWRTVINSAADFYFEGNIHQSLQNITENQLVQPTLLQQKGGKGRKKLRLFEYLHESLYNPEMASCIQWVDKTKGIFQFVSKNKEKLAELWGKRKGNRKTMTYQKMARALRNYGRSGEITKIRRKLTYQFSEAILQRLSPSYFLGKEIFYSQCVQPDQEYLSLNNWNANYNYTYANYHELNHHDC
To be noted: protein: recombinant; tags: N-terminal GST; dsDNA, one strand shown. In a few lines:
as §1

The target in another experiment is ELF4 (Homo sapiens, UniProt Q99607 1-663). To be noted: protein: recombinant; tags: N-terminal GST; dsDNA, one strand shown. The gist of the method: as §1
Chain of ELF4 (Q99607 whole entry): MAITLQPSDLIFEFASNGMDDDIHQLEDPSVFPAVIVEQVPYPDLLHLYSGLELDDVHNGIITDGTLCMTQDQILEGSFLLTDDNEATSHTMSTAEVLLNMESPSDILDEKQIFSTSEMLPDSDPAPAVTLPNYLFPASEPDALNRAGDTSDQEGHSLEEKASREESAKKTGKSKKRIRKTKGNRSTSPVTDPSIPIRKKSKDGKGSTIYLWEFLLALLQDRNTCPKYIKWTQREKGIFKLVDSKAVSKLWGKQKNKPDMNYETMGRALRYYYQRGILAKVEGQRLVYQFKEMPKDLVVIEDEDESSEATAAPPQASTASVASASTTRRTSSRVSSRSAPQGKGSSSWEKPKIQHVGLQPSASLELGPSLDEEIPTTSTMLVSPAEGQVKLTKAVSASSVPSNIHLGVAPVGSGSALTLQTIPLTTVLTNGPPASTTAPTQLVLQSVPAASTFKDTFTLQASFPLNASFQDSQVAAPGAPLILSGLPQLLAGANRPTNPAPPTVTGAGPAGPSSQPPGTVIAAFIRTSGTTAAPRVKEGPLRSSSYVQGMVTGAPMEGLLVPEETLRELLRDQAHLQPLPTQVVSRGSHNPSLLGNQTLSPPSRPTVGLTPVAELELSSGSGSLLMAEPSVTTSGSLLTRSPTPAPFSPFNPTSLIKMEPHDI
Another experiment addresses T3, ELK4 (Homo sapiens, UniProt P28324-2 1-405).
T3 sequence: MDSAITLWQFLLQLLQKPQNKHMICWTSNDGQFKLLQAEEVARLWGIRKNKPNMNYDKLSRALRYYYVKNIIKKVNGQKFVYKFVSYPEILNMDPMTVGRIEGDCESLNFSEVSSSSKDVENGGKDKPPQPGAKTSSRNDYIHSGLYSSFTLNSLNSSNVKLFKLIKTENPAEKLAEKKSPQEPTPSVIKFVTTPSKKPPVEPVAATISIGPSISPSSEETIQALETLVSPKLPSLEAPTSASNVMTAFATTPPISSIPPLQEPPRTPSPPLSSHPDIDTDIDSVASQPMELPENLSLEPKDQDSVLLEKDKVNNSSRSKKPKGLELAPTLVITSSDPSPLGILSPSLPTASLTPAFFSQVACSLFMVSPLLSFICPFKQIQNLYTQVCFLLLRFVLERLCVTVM
Particulars: protein: recombinant; tags: N-terminal GST; dsDNA, one strand shown. In a few lines: as §1

A further experiment deals with T4, ETV2 (Homo sapiens, UniProt O00321 1-342).
T4 sequence: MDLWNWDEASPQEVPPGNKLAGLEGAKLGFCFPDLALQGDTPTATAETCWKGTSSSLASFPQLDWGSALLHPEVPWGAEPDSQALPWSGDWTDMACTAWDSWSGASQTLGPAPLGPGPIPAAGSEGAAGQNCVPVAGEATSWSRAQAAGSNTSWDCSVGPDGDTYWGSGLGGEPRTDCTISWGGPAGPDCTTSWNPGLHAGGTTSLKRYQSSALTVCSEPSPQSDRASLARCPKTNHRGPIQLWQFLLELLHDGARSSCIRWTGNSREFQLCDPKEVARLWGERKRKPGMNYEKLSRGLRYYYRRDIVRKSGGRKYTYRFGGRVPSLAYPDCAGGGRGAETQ
To be noted: protein: recombinant; tags: N-terminal GST; dsDNA, one strand shown. The gist of the method:
as §1

In another experiment the target is T5, ELF3 (Homo sapiens, UniProt P78545 1-371).
T5 sequence: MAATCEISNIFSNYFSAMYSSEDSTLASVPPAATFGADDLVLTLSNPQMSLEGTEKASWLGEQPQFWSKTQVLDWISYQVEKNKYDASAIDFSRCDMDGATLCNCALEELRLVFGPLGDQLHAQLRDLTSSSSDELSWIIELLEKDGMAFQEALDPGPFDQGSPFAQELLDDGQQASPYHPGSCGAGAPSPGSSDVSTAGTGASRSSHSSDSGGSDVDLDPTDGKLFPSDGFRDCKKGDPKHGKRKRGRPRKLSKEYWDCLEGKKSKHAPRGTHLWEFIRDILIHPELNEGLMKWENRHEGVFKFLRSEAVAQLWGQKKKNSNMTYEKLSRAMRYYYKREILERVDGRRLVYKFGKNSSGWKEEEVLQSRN
Particulars: protein: recombinant; tags: N-terminal GST; dsDNA, one strand shown. The gist of the method: as §1

The target in the next experiment is CRX (Homo sapiens, UniProt O43186 1-299). To be noted: protein: recombinant; tags: N-terminal GST; dsDNA, one strand shown. In a few lines:
as §1

In the next experiment the target is ETV1 (Homo sapiens, UniProt P50549 1-477). Particulars: protein: recombinant; tags: N-terminal GST; dsDNA, one strand shown. The gist of the method: as §1
Chain of ETV1 (P50549 whole entry): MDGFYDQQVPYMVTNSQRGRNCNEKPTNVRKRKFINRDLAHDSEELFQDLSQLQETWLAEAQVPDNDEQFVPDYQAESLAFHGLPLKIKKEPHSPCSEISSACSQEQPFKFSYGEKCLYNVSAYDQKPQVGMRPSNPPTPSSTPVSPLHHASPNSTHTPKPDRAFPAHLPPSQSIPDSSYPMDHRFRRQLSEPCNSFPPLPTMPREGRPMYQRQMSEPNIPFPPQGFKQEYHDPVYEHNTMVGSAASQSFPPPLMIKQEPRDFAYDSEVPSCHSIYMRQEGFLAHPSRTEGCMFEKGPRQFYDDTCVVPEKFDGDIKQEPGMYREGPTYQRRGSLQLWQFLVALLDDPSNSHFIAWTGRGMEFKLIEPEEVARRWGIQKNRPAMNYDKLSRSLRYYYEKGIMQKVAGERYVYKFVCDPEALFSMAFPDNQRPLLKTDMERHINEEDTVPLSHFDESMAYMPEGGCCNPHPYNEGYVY
A further experiment concerns the target T6, ERF (Homo sapiens, UniProt P50548 1-548).
T6 sequence: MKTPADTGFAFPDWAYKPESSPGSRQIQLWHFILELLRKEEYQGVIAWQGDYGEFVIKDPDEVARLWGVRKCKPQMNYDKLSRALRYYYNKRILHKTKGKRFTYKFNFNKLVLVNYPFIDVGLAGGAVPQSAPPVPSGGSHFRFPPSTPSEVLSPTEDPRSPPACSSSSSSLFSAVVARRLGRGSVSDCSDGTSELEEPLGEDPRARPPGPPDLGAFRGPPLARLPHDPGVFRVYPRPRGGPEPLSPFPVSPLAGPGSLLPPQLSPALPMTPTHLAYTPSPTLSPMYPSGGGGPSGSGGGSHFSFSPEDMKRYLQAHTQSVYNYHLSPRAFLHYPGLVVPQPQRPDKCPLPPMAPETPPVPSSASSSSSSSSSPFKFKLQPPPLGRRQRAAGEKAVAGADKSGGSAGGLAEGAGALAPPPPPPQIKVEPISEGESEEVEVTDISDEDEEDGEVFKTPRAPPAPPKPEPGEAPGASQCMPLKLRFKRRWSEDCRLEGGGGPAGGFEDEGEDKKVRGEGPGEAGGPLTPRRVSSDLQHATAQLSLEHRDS
Particulars: protein: recombinant; tags: N-terminal GST; dsDNA, one strand shown. The gist of the method: as §1

The target in another experiment is T7, ETV3L (Homo sapiens, UniProt Q6ZN32 1-361).
T7 sequence: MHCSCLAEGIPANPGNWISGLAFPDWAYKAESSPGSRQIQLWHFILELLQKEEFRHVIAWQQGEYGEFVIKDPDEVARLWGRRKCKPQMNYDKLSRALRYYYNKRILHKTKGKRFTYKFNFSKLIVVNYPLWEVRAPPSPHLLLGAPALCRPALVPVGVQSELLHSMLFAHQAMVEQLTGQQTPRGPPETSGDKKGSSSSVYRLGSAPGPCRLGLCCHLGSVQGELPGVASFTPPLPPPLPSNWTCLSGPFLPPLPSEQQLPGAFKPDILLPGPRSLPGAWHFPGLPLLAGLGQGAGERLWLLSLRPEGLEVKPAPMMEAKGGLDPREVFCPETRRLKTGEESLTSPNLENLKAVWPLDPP
Particulars: protein: recombinant; tags: N-terminal GST; dsDNA, one strand shown. The gist of the method:
as §1

In a further experiment the target is T8, ETS2 (Homo sapiens, UniProt P15036 1-469).
T8 sequence: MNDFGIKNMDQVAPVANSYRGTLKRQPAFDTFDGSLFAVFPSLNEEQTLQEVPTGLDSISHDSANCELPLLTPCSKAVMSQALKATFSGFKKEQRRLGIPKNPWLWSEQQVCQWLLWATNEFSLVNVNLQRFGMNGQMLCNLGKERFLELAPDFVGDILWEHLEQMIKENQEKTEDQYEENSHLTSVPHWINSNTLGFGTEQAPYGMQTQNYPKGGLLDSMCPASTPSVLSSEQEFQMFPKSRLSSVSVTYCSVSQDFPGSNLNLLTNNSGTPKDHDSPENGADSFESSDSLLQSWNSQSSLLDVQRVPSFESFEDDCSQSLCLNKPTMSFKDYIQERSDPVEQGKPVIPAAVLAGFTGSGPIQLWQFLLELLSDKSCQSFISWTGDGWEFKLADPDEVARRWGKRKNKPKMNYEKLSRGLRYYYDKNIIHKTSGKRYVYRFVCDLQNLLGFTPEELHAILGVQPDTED
To be noted: protein: recombinant; tags: N-terminal GST; dsDNA, one strand shown. The gist of the method: as §1

Another experiment has as its target T9, SPDEF (Homo sapiens, UniProt O95238 1-335).
T9 sequence: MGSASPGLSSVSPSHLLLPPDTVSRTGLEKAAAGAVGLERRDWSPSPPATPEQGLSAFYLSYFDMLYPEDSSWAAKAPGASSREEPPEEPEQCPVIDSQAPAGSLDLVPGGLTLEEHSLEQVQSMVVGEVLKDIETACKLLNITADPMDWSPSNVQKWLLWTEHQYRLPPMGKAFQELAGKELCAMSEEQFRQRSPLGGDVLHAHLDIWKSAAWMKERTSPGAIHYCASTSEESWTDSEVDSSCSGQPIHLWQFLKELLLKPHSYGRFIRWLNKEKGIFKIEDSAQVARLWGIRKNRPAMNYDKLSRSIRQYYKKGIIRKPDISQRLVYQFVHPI
Particulars: protein: recombinant; tags: N-terminal GST; dsDNA, one strand shown. In a few lines: as §1

In the next experiment the target is T10, ETV7 (Homo sapiens, UniProt Q9Y603 1-341).
T10 sequence: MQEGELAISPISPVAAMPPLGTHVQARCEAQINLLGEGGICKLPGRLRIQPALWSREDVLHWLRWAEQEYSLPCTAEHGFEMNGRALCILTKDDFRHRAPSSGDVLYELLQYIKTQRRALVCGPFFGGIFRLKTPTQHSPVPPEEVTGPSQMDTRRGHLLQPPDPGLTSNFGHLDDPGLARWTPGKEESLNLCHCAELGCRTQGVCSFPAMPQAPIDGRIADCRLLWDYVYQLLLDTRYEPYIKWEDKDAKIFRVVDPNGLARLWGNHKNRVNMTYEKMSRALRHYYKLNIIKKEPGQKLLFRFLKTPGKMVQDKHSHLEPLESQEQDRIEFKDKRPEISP
To be noted: protein: recombinant; tags: N-terminal GST; dsDNA, one strand shown. In a few lines: as §1

The target in the next experiment is T11, ELF5 (Homo sapiens, UniProt Q9UKW6-2 1-255).
T11 sequence: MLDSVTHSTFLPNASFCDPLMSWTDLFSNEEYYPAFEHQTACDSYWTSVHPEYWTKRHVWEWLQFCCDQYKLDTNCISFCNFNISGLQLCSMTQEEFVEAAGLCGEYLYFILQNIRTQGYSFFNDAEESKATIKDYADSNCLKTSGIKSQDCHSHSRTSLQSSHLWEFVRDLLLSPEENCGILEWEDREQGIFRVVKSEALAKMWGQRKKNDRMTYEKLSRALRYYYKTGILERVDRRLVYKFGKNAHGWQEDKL
To be noted: protein: recombinant; tags: N-terminal GST; dsDNA, one strand shown. In a few lines: as §1

The target of a further experiment is T12, ETV3 (Homo sapiens, UniProt P41162-2 1-143).
T12 sequence: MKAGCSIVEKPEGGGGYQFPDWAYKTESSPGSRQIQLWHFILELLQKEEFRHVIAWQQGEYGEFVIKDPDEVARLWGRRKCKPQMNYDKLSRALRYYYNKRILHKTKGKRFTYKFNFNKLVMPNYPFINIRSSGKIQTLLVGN
Particulars: protein: recombinant; tags: N-terminal GST; dsDNA, one strand shown. The gist of the method:
as §1

The target of the next experiment is ETV6 (Homo sapiens, UniProt P41212 1-452). To be noted: protein: recombinant; tags: N-terminal GST; dsDNA, one strand shown. In a few lines: as §1
Chain of ETV6 (P41212 whole entry): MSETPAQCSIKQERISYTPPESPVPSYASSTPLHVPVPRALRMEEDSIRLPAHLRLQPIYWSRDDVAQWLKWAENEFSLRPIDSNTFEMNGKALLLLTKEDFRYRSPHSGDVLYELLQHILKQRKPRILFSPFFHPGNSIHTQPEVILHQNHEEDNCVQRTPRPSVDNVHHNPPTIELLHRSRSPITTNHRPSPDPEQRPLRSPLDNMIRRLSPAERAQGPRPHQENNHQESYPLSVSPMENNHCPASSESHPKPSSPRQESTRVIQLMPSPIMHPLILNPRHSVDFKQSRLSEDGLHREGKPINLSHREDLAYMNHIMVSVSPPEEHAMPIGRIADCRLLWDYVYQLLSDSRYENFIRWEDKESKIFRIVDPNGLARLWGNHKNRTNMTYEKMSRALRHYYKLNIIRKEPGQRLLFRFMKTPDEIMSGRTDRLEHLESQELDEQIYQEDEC

Chain of HSF1 (Q00613 whole entry): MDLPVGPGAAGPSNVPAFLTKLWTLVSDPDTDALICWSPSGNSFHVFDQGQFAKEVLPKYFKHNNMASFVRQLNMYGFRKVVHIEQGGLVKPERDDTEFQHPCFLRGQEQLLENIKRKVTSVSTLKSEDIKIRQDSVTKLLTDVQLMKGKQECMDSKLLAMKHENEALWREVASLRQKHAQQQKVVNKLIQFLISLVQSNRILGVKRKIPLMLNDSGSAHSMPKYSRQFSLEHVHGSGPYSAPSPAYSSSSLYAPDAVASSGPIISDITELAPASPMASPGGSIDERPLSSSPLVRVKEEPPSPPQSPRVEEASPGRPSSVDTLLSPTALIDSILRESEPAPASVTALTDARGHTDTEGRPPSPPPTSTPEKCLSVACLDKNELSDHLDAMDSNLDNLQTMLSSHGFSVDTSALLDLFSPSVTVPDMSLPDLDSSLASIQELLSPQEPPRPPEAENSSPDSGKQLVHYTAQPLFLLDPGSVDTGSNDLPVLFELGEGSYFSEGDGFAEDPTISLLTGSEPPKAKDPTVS
Chain of ETV5 (P41161 whole entry): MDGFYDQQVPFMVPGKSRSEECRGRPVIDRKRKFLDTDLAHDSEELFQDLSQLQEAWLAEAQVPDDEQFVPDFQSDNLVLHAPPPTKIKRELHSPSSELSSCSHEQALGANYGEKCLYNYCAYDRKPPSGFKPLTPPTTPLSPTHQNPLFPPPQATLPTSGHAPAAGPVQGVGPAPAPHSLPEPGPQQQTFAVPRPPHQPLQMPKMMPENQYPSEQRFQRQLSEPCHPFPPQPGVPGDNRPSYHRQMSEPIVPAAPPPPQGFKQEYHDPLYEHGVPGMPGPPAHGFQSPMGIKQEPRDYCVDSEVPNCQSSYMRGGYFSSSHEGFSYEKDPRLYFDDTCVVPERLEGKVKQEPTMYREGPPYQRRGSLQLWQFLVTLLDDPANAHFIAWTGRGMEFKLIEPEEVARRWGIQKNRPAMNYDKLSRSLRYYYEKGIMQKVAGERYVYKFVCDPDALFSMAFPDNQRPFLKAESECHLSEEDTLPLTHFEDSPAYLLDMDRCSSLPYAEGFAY
Chain of CRX (O43186 whole entry): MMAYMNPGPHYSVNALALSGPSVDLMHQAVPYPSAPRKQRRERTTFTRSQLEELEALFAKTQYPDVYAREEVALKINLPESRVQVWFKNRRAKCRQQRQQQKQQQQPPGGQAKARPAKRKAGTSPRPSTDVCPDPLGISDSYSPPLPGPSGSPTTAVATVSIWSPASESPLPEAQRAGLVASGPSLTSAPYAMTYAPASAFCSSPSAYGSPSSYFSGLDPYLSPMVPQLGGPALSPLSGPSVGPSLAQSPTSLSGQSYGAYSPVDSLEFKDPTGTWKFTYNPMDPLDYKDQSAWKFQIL

As to TTGACT, the binding signal with FEV was 1.15 fold enrichment (6-mer frequency, TF over GST control); with ETV5 it was 1.13 fold enrichment (6-mer frequency, TF over GST control); with HSF1, 1.12 fold enrichment (6-mer frequency, TF over GST control); with SPIC it was 1.15 fold enrichment (6-mer frequency, TF over GST control); with ELF4, 1.21 fold enrichment (6-mer frequency, TF over GST control); in the experiment with ELK4 it was 1.3 fold enrichment (6-mer frequency, TF over GST control). For the same sequence, the binding signal in the experiment with ETV2 is 1.27 fold enrichment (6-mer frequency, TF over GST control); with ELF3, 1.15 fold enrichment (6-mer frequency, TF over GST control); in the experiment with CRX, 1.09 fold enrichment (6-mer frequency, TF over GST control); with ETV1 it was 1.18 fold enrichment (6-mer frequency, TF over GST control); in the experiment with ERF it was 1.18 fold enrichment (6-mer frequency, TF over GST control); with ETV3L, 1.09 fold enrichment (6-mer frequency, TF over GST control). The binding signal was 1.14 fold enrichment (6-mer frequency, TF over GST control) in the experiment with ETS2; 1.15 fold enrichment (6-mer frequency, TF over GST control) with SPDEF; 1.22 fold enrichment (6-mer frequency, TF over GST control) with ETV7; 1.08 fold enrichment (6-mer frequency, TF over GST control) in the experiment with ELF5; 1.15 fold enrichment (6-mer frequency, TF over GST control) in the experiment with ETV3; 1.24 fold enrichment (6-mer frequency, TF over GST control) with ETV6.

For the origin of these results see paper PMC7862700, “An all-to-all approach to the identification of sequence-specific readers for epigenetic DNA modifications on cytosine”.
